According to PubChem BioAssay AID1159580 (chemical genetic matrix, 2015):
“And” between values parts separate entries of the source, which are not always exact repeats. Equal entries are not always repeated. In all, about 5,500 compounds went through this assay and about 2,000 (36%) were called active. About 18% were inconclusive and are not listed. Rule as the data show it: active = normalized growth mostly below about 0.91 (no sharp cut-off); inconclusive = no clear call, values can overlap the other calls; inactive = mostly above about 0.92. This is one part of the list.

Test: chemical genetic growth profiling, strain panel (AID 1159580);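 also: tested at 20 µM; growth read once vehicle control cultures reached saturation at 30 °C; 1 = growth at the plate median or of vehicle wells; lower values mean less growth of the strain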
Conditions: growth OD

Measured: normalized growth

CN(C)CCC=C1c2ccccc2C=Cc2ccccc21
inactive: S. cerevisiae deletion strains, locus YKL009W, strain mrt4, stronger effect = lower value 0.959 | S. cerevisiae deletion strains, locus YKL068W, stronger effect = lower value 0.982 | S. cerevisiae deletion strains, locus YKL085W, strain MDH1 (second series), stronger effect = lower value 0.975 | S. cerevisiae deletion strains, locus YKL085W, strain MDH1, stronger effect = lower value 0.975 | S. cerevisiae deletion strains, locus YKL160W, strain elf1, stronger effect = lower value 0.958 | S. cerevisiae deletion strains, locus YKL190W, strain CNB1, stronger effect = lower value 0.977 | S. cerevisiae deletion strains, locus YKR001C, strain vps1, stronger effect = lower value 1.01 | S. cerevisiae deletion strains, locus YKR026C, strain gcn3, stronger effect = lower value 0.998 | S. cerevisiae deletion strains, locus YKR091W, strain srl3, stronger effect = lower value 0.971 | S. cerevisiae deletion strains, locus YLL001W, strain dnm1, stronger effect = lower value 1.01 | S. cerevisiae deletion strains, locus YLL026W, stronger effect = lower value 0.985 | S. cerevisiae deletion strains, locus YLL041C, strain sdh2, stronger effect = lower value 0.984 | S. cerevisiae deletion strains, locus YLR027C, strain aat2, stronger effect = lower value 0.98 | S. cerevisiae deletion strains, locus YLR058C, strain SHM2, stronger effect = lower value 0.99 | S. cerevisiae deletion strains, locus YLR102C, strain apc9, stronger effect = lower value 0.985 | S. cerevisiae deletion strains, locus YLR113W, strain HOG1, stronger effect = lower value 1.04 | S. cerevisiae deletion strains, locus YLR221C, strain rsa3, stronger effect = lower value 1 | S. cerevisiae deletion strains, locus YLR258W, strain gsy2, stronger effect = lower value 0.989 | S. cerevisiae deletion strains, locus YLR262C, strain YPT6 (second series), stronger effect = lower value 1.02 | S. cerevisiae deletion strains, locus YLR268W, strain sec22, stronger effect = lower value 0.99 | S. cerevisiae deletion strains, locus YLR320W, strain mms22, stronger effect = lower value 1.01 | S. cerevisiae deletion strains, locus YLR330W, strain CHS5, stronger effect = lower value 0.987 | S. cerevisiae deletion strains, locus YLR342W, strain FKS1 (second series), stronger effect = lower value 0.903 | S. cerevisiae deletion strains, locus YLR342W, strain FKS1, stronger effect = lower value 0.979 | S. cerevisiae deletion strains, locus YLR357W, strain rsc2, stronger effect = lower value 1.01 | S. cerevisiae deletion strains, locus YLR370C, strain arc18, stronger effect = lower value 0.988 | S. cerevisiae deletion strains, locus YLR371W, strain rom2, stronger effect = lower value 0.992 | S. cerevisiae deletion strains, locus YLR384C, strain iki3, stronger effect = lower value 0.991 | S. cerevisiae deletion strains, locus YML016C, strain PPZ1, stronger effect = lower value 0.996 | S. cerevisiae deletion strains, locus YML032C, strain rad52, stronger effect = lower value 1.01 | S. cerevisiae deletion strains, locus YML120C, strain ndi1, stronger effect = lower value 1 | S. cerevisiae deletion strains, locus YML124C, strain tub3, stronger effect = lower value 0.997 | S. cerevisiae deletion strains, locus YMR058W, strain fet3, stronger effect = lower value 0.968 | S. cerevisiae deletion strains, locus YMR078C, strain ctf18, stronger effect = lower value 0.984 | S. cerevisiae deletion strains, locus YMR125W, strain sto1, stronger effect = lower value 0.95 | S. cerevisiae deletion strains, locus YMR129W, stronger effect = lower value 0.99 | S. cerevisiae deletion strains, locus YMR205C, strain PFK2, stronger effect = lower value 1 | S. cerevisiae deletion strains, locus YMR223W, strain ubp8, stronger effect = lower value 0.951 | S. cerevisiae deletion strains, locus YMR231W, strain pep5, stronger effect = lower value 0.989 | S. cerevisiae deletion strains, locus YMR263W, strain SAP30, stronger effect = lower value 1 | S. cerevisiae deletion strains, locus YMR307W, strain GAS1, stronger effect = lower value 1.01 and 0.999 | S. cerevisiae deletion strains, locus YNL067W, strain RPL9B, stronger effect = lower value 0.994 | S. cerevisiae deletion strains, locus YNL071W, strain lat1, stronger effect = lower value 0.99 | S. cerevisiae deletion strains, locus YNL153C, strain GIM3, stronger effect = lower value 1.04 and 1 | S. cerevisiae deletion strains, locus YNL175C, strain NOP13, stronger effect = lower value 1.06 | S. cerevisiae deletion strains, locus YNL183C, strain NPR1, stronger effect = lower value 0.955 | S. cerevisiae deletion strains, locus YNL197C, strain WHI3, stronger effect = lower value 1.02 | S. cerevisiae deletion strains, locus YNL224C, strain SQS1, stronger effect = lower value 1.01 | S. cerevisiae deletion strains, locus YNL233W, strain BNI4, stronger effect = lower value 1.02 | S. cerevisiae deletion strains, locus YNL248C, strain rpa49, stronger effect = lower value 0.959 | S. cerevisiae deletion strains, locus YNL250W, strain rad50, stronger effect = lower value 0.985 | S. cerevisiae deletion strains, locus YNL271C, strain bni1, stronger effect = lower value 0.986 | S. cerevisiae deletion strains, locus YNL298W, strain CLA4, stronger effect = lower value 0.988 | S. cerevisiae deletion strains, locus YNL307C, strain MCK1, stronger effect = lower value 0.994 | S. cerevisiae deletion strains, locus YNL322C, strain KRE1 (second series), stronger effect = lower value 0.992 | S. cerevisiae deletion strains, locus YNL322C, strain KRE1, stronger effect = lower value 0.977 | S. cerevisiae deletion strains, locus YNR049C, strain mso1, stronger effect = lower value 0.978 | S. cerevisiae deletion strains, locus YNR052C, strain pop2, stronger effect = lower value 0.948 | S. cerevisiae deletion strains, locus YOL006C, strain TOP1, stronger effect = lower value 0.852 | S. cerevisiae deletion strains, locus YOL012C, strain htz1 0.956 | S. cerevisiae deletion strains, locus YOL147C, strain pex11, stronger effect = lower value 0.996 | S. cerevisiae deletion strains, locus YOR001W, strain rrp6, stronger effect = lower value 0.965 | S. cerevisiae deletion strains, locus YOR061W, strain CKA2, stronger effect = lower value 0.99 | S. cerevisiae deletion strains, locus YOR069W, strain VPS5, stronger effect = lower value 0.983 | S. cerevisiae deletion strains, locus YOR070C, strain gyp1, stronger effect = lower value 0.966 | S. cerevisiae deletion strains, locus YOR080W, strain dia2, stronger effect = lower value 0.98 | S. cerevisiae deletion strains, locus YOR083W, strain WHI5 (second series), stronger effect = lower value 1.08 | S. cerevisiae deletion strains, locus YOR083W, strain WHI5, stronger effect = lower value 0.945 | S. cerevisiae deletion strains, locus YOR106W, strain vam3, stronger effect = lower value 0.89 | S. cerevisiae deletion strains, locus YOR136W, strain idh2, stronger effect = lower value 1.03 | S. cerevisiae deletion strains, locus YOR144C, strain elg1, stronger effect = lower value 1 | S. cerevisiae deletion strains, locus YOR184W, strain ser1, stronger effect = lower value 1.04 | S. cerevisiae deletion strains, locus YOR231W, strain MKK1, stronger effect = lower value 1.02 | S. cerevisiae deletion strains, locus YOR265W, strain rbl2, stronger effect = lower value 0.983 | S. cerevisiae deletion strains, locus YOR270C, strain vph1, stronger effect = lower value 0.809 | S. cerevisiae deletion strains, locus YOR290C, strain snf2, stronger effect = lower value 0.958 | S. cerevisiae deletion strains, locus YOR316C, strain cot1, stronger effect = lower value 0.988 | S. cerevisiae deletion strains, locus YPL051W, strain arl3, stronger effect = lower value 0.964 | S. cerevisiae deletion strains, locus YPL078C, strain atp4, stronger effect = lower value 0.989 | S. cerevisiae deletion strains, locus YPL106C, strain sse1, stronger effect = lower value 0.927 | S. cerevisiae deletion strains, locus YPL240C, strain hsp82, stronger effect = lower value 0.985 | S. cerevisiae deletion strains, locus YPL241C, strain CIN2, stronger effect = lower value 0.978 and 1 | S. cerevisiae deletion strains, locus YPL256C, strain CLN2, stronger effect = lower value 1.01 | S. cerevisiae deletion strains, locus YPR119W, strain clb2, stronger effect = lower value 0.998 | S. cerevisiae deletion strains, locus YPR141C, strain kar3, stronger effect = lower value 0.987 | S. cerevisiae deletion strains, locus YPR163C, strain tif3, stronger effect = lower value 0.988 | S. cerevisiae deletion strains, locus YPR167C, strain met16, stronger effect = lower value 0.992 | S. cerevisiae deletion strains, strain wtn01, stronger effect = lower value 0.981 | S. cerevisiae strains, strain wild type, stronger effect = lower value 0.99
active: S. cerevisiae deletion strains, locus YLR039C, strain RIC1, stronger effect = lower value 1.35 [resistant] | S. cerevisiae deletion strains, locus YLR262C, strain YPT6, stronger effect = lower value 1.53 [resistant] | S. cerevisiae deletion strains, locus YLR418C, strain cdc73, stronger effect = lower value 0.811 | S. cerevisiae deletion strains, locus YNL209W, strain ssb2, stronger effect = lower value 0.925
